Screens (PubChem BioAssay)
PREPL inhibitor = PREPL enzyme inhibitors, primary screen, biochemical, fluorescence polarization; Prolyl endopeptidase-like (Homo sapiens), Q4J6C6; recombinant PREPL, fluorescence polarization activity-based probe; inhibition, % at 5.96 µM; actives 0.68% (n = 320,000);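 further: 0% = enzyme with DMSO and 100% = wells lacking enzyme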
PME-1 inh = PME-1 inhibitors via competitive probe labeling, primary screen, biochemical, fluorescence polarization, FP-Rh probe, HTS | recombinant PME-1 | inhibition, % at 5.9 µM | actives 0.53% (n = 320,000) | AID 2130, 2009;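 active means inhibition above the campaign mean of all compounds plus 3 SD, cut at about 26% in these data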;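 further: competitive labeling of PME-1 active site by serine hydrolase directed probe; 0% = PME-1 with DMSO and 100% = wells lacking PME-1 enzyme; inhibitors block probe labeling so polarization falls and inhibition rises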
LYPLA2 inh = LYPLA2 inhibitors, primary screen, counter-screen for PME1 inhibitor project, biochemical, fluorescence polarization, FP-Rh probe ABPP | Acyl-protein thioesterase 2 (Homo sapiens), O95372 | recombinant LYPLA2 | inhibition, % at 5.9 µM | actives 0.38% (n = 320,000) | AID 2177, 2009;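 active means inhibition above the screen-wide mean plus 3 SD, limit set per campaign, cut at about 26% in these data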;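 further: 0% = LYPLA2 with DMSO and 100% = wells lacking LYPLA2 enzyme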
Target sequence (O95372 whole entry, looked up): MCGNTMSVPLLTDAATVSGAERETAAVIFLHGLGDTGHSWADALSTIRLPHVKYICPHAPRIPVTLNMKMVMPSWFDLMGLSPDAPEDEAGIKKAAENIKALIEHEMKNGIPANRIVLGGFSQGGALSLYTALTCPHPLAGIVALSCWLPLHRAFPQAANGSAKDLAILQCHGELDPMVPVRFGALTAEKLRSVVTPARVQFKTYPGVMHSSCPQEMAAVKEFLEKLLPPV
MEX-5 binding = MEX-5 zinc finger RNA-binding disruptors – biochemical, C. elegans, fluorescence polarization, MLPCN library, primary screen; MEX-5/FITC-TCR2 RNA binding; hits give low values; actives 0.38% (n = 300,000); activity score (negative = inhibition of binding), % at 10 µM; Zinc finger protein mex-5 (Caenorhabditis elegans), Q9XUB2; AID 1832, 2009;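 active means inhibition past about -25% in most replicates, and total fluorescence under double the plate's negative control median, limit read from the data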;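 further: 0% = DMSO and -100% = 5 µM competing unlabeled TCR2 RNA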
Target sequence (Q9XUB2 whole entry, looked up): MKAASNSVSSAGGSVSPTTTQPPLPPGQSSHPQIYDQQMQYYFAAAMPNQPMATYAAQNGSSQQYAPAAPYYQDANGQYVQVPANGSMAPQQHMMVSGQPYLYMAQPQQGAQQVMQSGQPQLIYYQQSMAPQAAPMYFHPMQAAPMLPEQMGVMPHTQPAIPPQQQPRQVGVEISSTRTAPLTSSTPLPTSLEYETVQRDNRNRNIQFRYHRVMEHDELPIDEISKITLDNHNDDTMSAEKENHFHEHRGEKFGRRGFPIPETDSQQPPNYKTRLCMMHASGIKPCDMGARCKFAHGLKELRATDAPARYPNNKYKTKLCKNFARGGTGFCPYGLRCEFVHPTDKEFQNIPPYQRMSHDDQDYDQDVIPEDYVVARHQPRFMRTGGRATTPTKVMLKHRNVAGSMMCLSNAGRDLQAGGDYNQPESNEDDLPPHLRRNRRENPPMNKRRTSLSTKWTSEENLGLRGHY
Fam108B inh = mouse Fam108B serine hydrolase inhibitors, primary screen, counter-screen for RBBP9 inhibitor project, biochemical, fluorescence polarization. recombinant Fam108B, FP-Rh probe fluorescence polarization. inhibition, % at 9.51 µM. actives 0.33% (n = 300,000). AID 1947, 2009;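 active means inhibition above the screen mean inhibition plus 3 SD, computed separately per campaign, cut at about 18% in these data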;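 further: inhibitors lower polarization as less probe binds the enzyme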
LYPLA1 counter = LYPLA1 inhibitors, primary screen, counter-screen for PME1 inhibitor project, biochemical, fluorescence polarization, FP-Rh probe ABPP | inhibition, % at 5.9 µM | recombinant LYPLA1 | actives 0.16% (n = 320,000) | Acyl-protein thioesterase 1 (Homo sapiens), O75608;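 active means inhibition above the mean of all tested compounds plus 3 SD, set per campaign, cut at about 14% in these data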;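 further: inhibitors block serine hydrolase probe labeling of LYPLA1 so polarization falls; 0% = enzyme with DMSO and 100% = wells lacking LYPLA1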
PREPL confirm = human PREPL enzyme inhibitors, confirmation, biochemical, fluorescence polarization; recombinant PREPL, fluorescence polarization activity probe; inhibition, % at 5.96 µM; shares compounds with PREPL inhibitor; actives 67% (n = 2,000); AID 2803, 2010;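 further: 0% = protein with DMSO and 100% = wells lacking protein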
An asterisk follows results filed as active. Compounds with a hit are over-represented: about 1.6% of the library has one in this group of screens. Unless noted, no stated cut-off is given here; in the data, active means inhibition above about 43%; inactive means the rest.

What do the screens show for `Cc1ccc(C)c(N2CCN(C(=S)Nc3ccc4nc(N5CCN(C)CC5)cc(C)c4c3)CC2)c1`?
PREPL inhibitor: 53.3*; PME-1 inh: 0.2; LYPLA2 inh: 1.4; MEX-5 binding: 4.4; Fam108B inh: 0.0; LYPLA1 counter: 1.9; PREPL confirm: 37.1

Results for O=C(C1=C[C@@H](c2ccc(Br)cc2)C[C@@H](OCCCCO)O1)N1CCN(Cc2ccccc2)CC1 ?
PREPL inhibitor: 62.7*; PME-1 inh: 0.6; LYPLA2 inh: 7.0; MEX-5 binding: 0.2; Fam108B inh: 0.3; LYPLA1 counter: -4.4; PREPL confirm: 57.2*

What do the screens show for `Cc1ccc(N2C(=O)c3ccccc3C2=O)cc1`?
PREPL inhibitor: 1.8; PME-1 inh: -2.4; LYPLA2 inh: -5.0; MEX-5 binding: 0.6; Fam108B inh: -3.4; LYPLA1 counter: 3.7

What do the screens show for `C#CCOCCOCCOCCNc1nc(N2CCN(C(=O)[C@H](Cc3cc4ccccc4[nH]3)n3cc([C@@H](N)C(C)CC)nn3)CC2)nc(N2CCN(C(=O)[C@H](CCCCN)n3cc([C@@H](N)CC(C)C)nn3)CC2)n1` (stereo partly drawn)?
PREPL inhibitor: 45.6*; PME-1 inh: -0.1; LYPLA2 inh: -1.4; MEX-5 binding: 4.0; Fam108B inh: 2.3; LYPLA1 counter: 0.0; PREPL confirm: 50.1*

How did CCOC(=O)c1sc(N/N=C/c2cc(Br)c(O)c(OC)c2)nc1C do in these assays?
PREPL inhibitor: 44.0*; PME-1 inh: 28.4*; LYPLA2 inh: 8.7; MEX-5 binding: -4.2; Fam108B inh: 16.8; LYPLA1 counter: 6.4; PREPL confirm: 47.8*

Results for O=C(N/N=C/c1cc([N+](=O)[O-])ccc1O)c1c[nH]c2ccccc12 ?
PREPL inhibitor: 14.7; PME-1 inh: 12.6; LYPLA2 inh: -9.5; MEX-5 binding: -0.1; Fam108B inh: 9.7; LYPLA1 counter: -4.8

How did COc1ccc(/C=C2/SC(=S)N(CC(=O)O)C2=O)cc1OCc1ccc(Cl)cc1 do in these assays?
PREPL inhibitor: 66.1*; PME-1 inh: 5.3; LYPLA2 inh: 0.8; MEX-5 binding: inconclusive; Fam108B inh: -7.7; LYPLA1 counter: -3.2; PREPL confirm: 66.5*

What do the screens show for `CCN(CC)c1ccc(-c2sc(Nc3ccccc3)n[n+]2-c2ccc(F)cc2)cc1`?
PREPL inhibitor: 53.9*; PME-1 inh: 2.7; LYPLA2 inh: -1.2; MEX-5 binding: 42.3; Fam108B inh: 2.1; LYPLA1 counter: -1.4; PREPL confirm: 65.5*

What do the screens show for `Cc1oc(-c2ccc(Cl)cc2)nc1CN1CCC(C(=O)NCc2cccnc2)CC1`?
PREPL inhibitor: 12.1; PME-1 inh: 0.4; LYPLA2 inh: -1.4; MEX-5 binding: -0.4; Fam108B inh: -1.3; LYPLA1 counter: -3.4

How did CCOC(=O)c1ccc2ncc(C(=O)OCC)c(Nc3ccc(N4CCOCC4)cc3)c2c1 do in these assays?
PREPL inhibitor: 45.1*; PME-1 inh: 10.3; LYPLA2 inh: 3.1; MEX-5 binding: -0.5; Fam108B inh: -1.2; LYPLA1 counter: 2.5; PREPL confirm: 42.3

What do the screens show for `O=C(CCC(=O)NCCCc1ccccc1)NCCCc1ccccc1`?
PREPL inhibitor: 0.8; PME-1 inh: 10.2; LYPLA2 inh: 1.9; MEX-5 binding: 1.2; Fam108B inh: 0.6; LYPLA1 counter: -0.7

Results for O=[N+]([O-])c1ccc(N2CCN(c3cccc(Cl)c3)CC2)cn1 ?
PREPL inhibitor: 47.1*; PME-1 inh: 5.0; LYPLA2 inh: -2.5; MEX-5 binding: -13.8; Fam108B inh: 1.3; LYPLA1 counter: -2.0; PREPL confirm: 37.9

How did Nc1nc(-c2ccco2)c(-c2ccco2)s1 do in these assays?
PREPL inhibitor: 10.7; PME-1 inh: 0.9; LYPLA2 inh: -2.4; MEX-5 binding: -0.8; Fam108B inh: 13.8; LYPLA1 counter: -2.6

What do the screens show for `COC(=O)CCC(=O)Nc1ccc(N=Nc2ccccc2)cc1`?
PREPL inhibitor: 17.5; PME-1 inh: 5.2; LYPLA2 inh: -1.0; MEX-5 binding: 0.9; Fam108B inh: 3.9; LYPLA1 counter: -0.2

Results for COc1ccc(OCc2nnc(SCC(=O)NC3CC4CCC3C4)o2)cc1 (stereo not drawn) ?
PREPL inhibitor: 14.2; PME-1 inh: -2.7; LYPLA2 inh: -6.2; MEX-5 binding: 1.8; Fam108B inh: 2.6; LYPLA1 counter: -1.6

How did CCN(C(=O)CCN1C(=O)S/C(=C\c2ccccc2)C1=O)C1CCS(=O)(=O)C1 (stereo not drawn) do in these assays?
PREPL inhibitor: 44.7*; PME-1 inh: 1.6; LYPLA2 inh: -5.1; MEX-5 binding: -0.9; Fam108B inh: 2.4; LYPLA1 counter: -2.5; PREPL confirm: 37.2

What do the screens show for `NS(=O)(=O)c1ccc(N/N=C/C=C/c2ccccc2[N+](=O)[O-])cc1`?
PREPL inhibitor: 15.2; PME-1 inh: 8.7; LYPLA2 inh: 3.1; MEX-5 binding: -1.3; Fam108B inh: 3.4; LYPLA1 counter: 3.7

How did CCOC(=O)N1CCC(Nc2c(NCCCN(C)Cc3ccccc3)c(=O)c2=O)CC1 do in these assays?
PREPL inhibitor: -0.6; PME-1 inh: 0.1; LYPLA2 inh: 1.5; MEX-5 binding: -1.1; Fam108B inh: 3.3; LYPLA1 counter: -1.6

What do the screens show for `NCCCC[C@@H]1NC(=O)c2cc([N+](=O)[O-])cc(I)c2SC[C@@H](C(N)=O)NC(=O)[C@H](Cc2ccc(O)cc2)NC1=O`?
PREPL inhibitor: 54.4*; PME-1 inh: -11.8; LYPLA2 inh: -22.4; MEX-5 binding: -3.6; Fam108B inh: 2.3; LYPLA1 counter: -2.1; PREPL confirm: 48.6*

What do the screens show for `CC(C)Sc1nnc(NC(=O)c2ccco2)s1`?
PREPL inhibitor: 14.0; PME-1 inh: -4.1; LYPLA2 inh: -0.7; MEX-5 binding: -2.7; Fam108B inh: 3.2; LYPLA1 counter: 0.7

Results for O=C(COC(=O)CNC(=O)c1ccccc1)Nc1ccc(Cl)cn1 ?
PREPL inhibitor: 45.3*; PREPL confirm: 1.8

What do the screens show for `CC(Oc1ccccc1)C(=O)NNC(=O)c1cccs1` (stereo not drawn)?
PREPL inhibitor: -1.9; PME-1 inh: 0.1; LYPLA2 inh: 1.2; MEX-5 binding: 0.6; Fam108B inh: 0.0; LYPLA1 counter: 0.2

What do the screens show for `CCN(CC)c1ccc(/C=N/NC(=O)Nc2ccccc2)cc1`?
PREPL inhibitor: 1.7; PME-1 inh: 12.0; LYPLA2 inh: 1.0; MEX-5 binding: 2.0; Fam108B inh: 5.8; LYPLA1 counter: -0.3

What do the screens show for `CCC[C@@H](CN1CCC[C@H]1CN1C(N)=NC[C@H]1C(C)C)N1C[C@@H](Cc2ccccc2)N(CCCC2CCCC2)C1=N`?
PREPL inhibitor: 56.6*; PREPL confirm: 55.1*

How did CCO[C@H]1OC(C(=O)N2CCN(Cc3ccc4c(c3)OCO4)CC2)=C[C@@H](c2csc3ccccc23)[C@@H]1CCCO do in these assays?
PREPL inhibitor: 53.8*; PME-1 inh: 0.6; LYPLA2 inh: 5.3; MEX-5 binding: 1.2; Fam108B inh: -2.7; LYPLA1 counter: 0.4; PREPL confirm: 46.0*
